Results filed as inconclusive are left out. The source made the active and inactive calls. How the source made its calls, unless noted: active means hit-call score of the fitted dose curve at least 0.9, where 1 is the maximum; inconclusive means response in the unintended direction; inactive means score below 0.9.

A short description of assay [1]: IUF_NPC2c_oligodendrocyte_migration_120hr: Leibniz Research Institute for Environmental Medicine (IUF) 120-hour Neural Progenitor Cell Migration Assay for Oligodendrocyte Migration (NPC2c) (AID 2284297; active means hit-call score of the fitted dose curve at least 0.9, where 1 is the maximum; inactive means score below 0.9;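 further: O4-positive oligodendrocyte migration distance divided by radial glia migration distance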). A digest of the protocol: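 Using fetal brain neural progenitor spheres differentiating in N2 medium at 37C, compounds were present for 120 h. Oligodendrocyte migration distance, normalized to radial glia migration, was measured from imaged O4 staining.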

Assay [2] in a line: IUF_NPC2a_radial_glia_migration_120hr: Leibniz Research Institute for Environmental Medicine (IUF) 120-hour Neural Progenitor Cell Migration Assay for Radial Glia Migration (NPC2a) (AID 2284298; active means hit-call score of the fitted dose curve at least 0.9, where 1 is the maximum; inactive means score below 0.9). In short, it runs like this:
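Exposure of 0.3 mm primary hNPC spheres runs day 0 to 120 h with a half-volume medium change at day 3. Fixed cells get Hoechst staining; high-content analysis of nuclear positions yields radial glia migration distance per well, compared against DMSO controls.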

Assay [3] in a line: IUF_NPC2a_radial_glia_migration_72hr: Leibniz Research Institute for Environmental Medicine (IUF) 72-hour Neural Progenitor Cell Migration Assay for Radial Glia Migration (NPC2a) (AID 2284299; active means hit-call score of the fitted dose curve at least 0.9, where 1 is the maximum; inactive means score below 0.9). In short, it runs like this:
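Spheres of human primary neural progenitors migrate on poly-D-lysine/laminin under compound exposure at 37C, 5% CO2. The 72 h radial glia migration distance comes from brightfield images, measured manually.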

The nature of assay [4]: IUF_NPC2b_neuronal_migration_120hr: Leibniz Research Institute for Environmental Medicine (IUF) 120-hour Neural Progenitor Cell Migration Assay for Neuron Migration (NPC2b) (AID 2284300; active means hit-call score of the fitted dose curve at least 0.9, where 1 is the maximum; inactive means score below 0.9). In short, it runs like this:
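Fetal human NPC spheres migrate on PDL/laminin during 120 h compound treatment; neuronal migration distance, glia-normalized, scored versus DMSO control.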

Assay [5] in a line: IUF_NPC3_neuronal_differentiation_120hr: Leibniz Research Institute for Environmental Medicine (IUF) 120-hour Neuronal Differentiation Assay (NPC3) (AID 2284301; active means hit-call score of the fitted dose curve at least 0.9, where 1 is the maximum; inactive means score below 0.9). In short, it runs like this:
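hNPC spheres, PDL/laminin, DMEM/F12 3:1 + 1% N2, 37C, 5% CO2; 7 concentrations + solvent control, 5 d exposure, half-change day 3. Fix 120 h; TUBB3/Hoechst ICC, CNN neuron calling; % neurons vs nuclei, DMSO-normalized.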

The nature of assay [6]: IUF_NPC4_neurite_length_120hr: Leibniz Research Institute for Environmental Medicine (IUF) 120-hour Neuronal Morphology Assay for Neurite Length (NPC4) (AID 2284302; active means hit-call score of the fitted dose curve at least 0.9, where 1 is the maximum; inactive means score below 0.9). In short, it runs like this:
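hNPC spheres (0.3 mm, fetal brain GW 16-19) on PDL/laminin, DMEM:F12 3:1 + 1% N2, 37C 5% CO2; 7 concs + solvent control, day 0-5, half medium change d3; fix 120 h, TUBB3 ICC, mean neurite length um vs DMSO.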

Assay [7] in a line: IUF_NPC5_oligodendrocyte_differentiation_120hr: Leibniz Research Institute for Environmental Medicine (IUF) 120-hour Oligodendrocyte Differentiation Assay (NPC5) (AID 2284304).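 Further: primary human fetal neural progenitor spheres plated to migrate and differentiate; share of O4-positive cells among Hoechst nuclei found by CNN image analysis.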 A digest of the protocol: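 After plating on poly-D-lysine/laminin, fetal-derived hNPC spheres differentiated for 120 h at 37C in compound-containing N2 medium, refreshed by half on day 3. O4 immunostaining over Hoechst nuclei in the migration zone gave oligodendrocyte percentage relative to DMSO.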

Assay [8] is described as follows: IUF_NPC4_neurite_area_120hr: Leibniz Research Institute for Environmental Medicine (IUF) 120-hour Neuronal Morphology Assay for Neurite Area (NPC4) (AID 2284305). In short, it runs like this: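 hNPC spheres on PDL/laminin, N2 medium, 37C/5% CO2; dosed day 0, half-medium refresh day 3; fixed 120 h; TUBB3/Hoechst ICC, high-content imaging; neurite area = mean pixels per neuron (nuclei excluded); DMSO baseline, max 0.1%.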

Assay [9] is described as follows: IUF_NPC2-5_cytotoxicity_72hr: Cytotoxicity Assessment at 72 hours in the Leibniz Research Institute for Environmental Medicine (IUF) Neural Progenitor Cell Migration and Differentiation Assay for Cytotoxicity (NPC2-5) (AID 2284306).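 Further: LDH release into supernatant measured by resorufin fluorescence marking membrane damage.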 In short, it runs like this: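 hNPC spheres (0.3 mm), PDL/laminin, DMEM/F12 3:1 + 1% N2; cpd from d0, 7 concs + SC, DMSO max 0.1%; half-medium refresh d3. Readout: supernatant LDH via resorufin fluorescence (RFU), 72 h; gain-of-signal fit.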

The nature of assay [10]: IUF_NPC2-5_cytotoxicity_120hr: Cytotoxicity Assessment at 120 hours in the Leibniz Research Institute for Environmental Medicine (IUF) Neural Progenitor Cell Migration and Differentiation Assay (NPC2-5) (AID 2284307). In short, it runs like this: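 Membrane-integrity loss is quantified by LDH in supernatant after five days of exposure of migrating, differentiating human fetal NPC spheres; seven serially diluted concentrations are tested with DMSO kept at or below 0.1%.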

The nature of assay [11]: IUF_NPC2-5_cell_number_120hr: Cell Number Assessment at 120 hours in the Leibniz Research Institute for Environmental Medicine (IUF) Neural Progenitor Cell Migration and Differentiation Assay (NPC2-5) (AID 2284308; active means hit-call score of the fitted dose curve at least 0.9, where 1 is the maximum; inactive means score below 0.9;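 further: count of Hoechst-stained nuclei in migration zone around plated human neural progenitor spheres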). In short, it runs like this: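 Seven-point serial dilutions plus solvent control were applied to plated 0.3 mm hNPC spheres at differentiation start, with medium half-replaced at day 3. Nuclei positive for Hoechst in the migration zone were enumerated at 120 h.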

Assay [12] in a line: IUF_NPC2-5_viability_120hr: Viability Assessment at 120 hours in the Leibniz Research Institute for Environmental Medicine (IUF) Neural Progenitor Cell Migration and Differentiation Assay (NPC2-5) (AID 2284312; active means hit-call score of the fitted dose curve at least 0.9, where 1 is the maximum; inactive means score below 0.9). A digest of the protocol: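 Human fetal neural progenitor spheres (0.3 mm) plated on poly-D-lysine/laminin in N2 differentiation medium, exposed 120 h with half-medium refresh at day 3. Viability by alamar blue resazurin fluorescence; 7 concentrations, DMSO max 0.1%.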

The nature of assay [13]: CCTE_Mundy_HCI_iCellGluta_NOG_NeuriteLength: CCTE's Neurite Outgrowth Assay in iCellGluta cells for Neurite Length, Mundy Lab (AID 2284318). A digest of the protocol:
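Automated high-content imaging of betaIII-tubulin (Alexa Fluor-488) and Hoechst-stained cells gave neurite length, normalized to the DMSO baseline.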

A short description of assay [14]: IUF_NPC1_cytotoxicity_72hr: Cytotoxicity Assessment at 72 hours in the Leibniz Research Institute for Environmental Medicine (IUF) Neural Progenitor Cell Proliferation Assay (NPC1) (AID 2284332).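 Further: rising LDH signal means more cytotoxicity.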 A digest of the protocol: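 Readout is fluorescence from LDH-dependent resazurin conversion, sampled from culture medium after compound contact lasting 72 h. Each well holds one 0.25-0.35 mm human progenitor sphere kept at 37C, 5% CO2 with EGF and FGF.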

Assay [15] can be described thus: CCTE_Mundy_HCI_iCellGluta_NOG_NeuronCount: CCTE's Neurite Outgrowth Assay in iCellGluta cells for Neuron Count, Mundy Lab (AID 2284340).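 Further: cells fixed about 48 h after compound addition.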 In short, it runs like this:
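Neuron count read by automated high-content imaging of Hoechst 33342 and betaIII-tubulin/Alexa Fluor-488 labelling in human iPSC glutamatergic neurons. Activity fitted relative to DMSO.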

A short description of assay [16]: CCTE_Mundy_HCI_iCellGluta_NOG_NeuriteCount: CCTE's Neurite Outgrowth Assay in iCellGluta cells for Neurite Count, Mundy Lab (AID 2284342).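 Further: chemical exposure about 48 hours starting 2 hours after plating.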

With `[Cl-].[Cl-].[NH2-].[NH2-].[Pt+4]`, the call in assay [1], in [2], in assay [3], in assay [4], in assay [7] and in [8] was inactive. Further, the call in assay [10], in assay [12] and in [14] was inactive. Moreover, the AC50 – broadly, the midpoint of the concentration-response curve, whichever way the signal moves – in [5] is 9.95 µM (active); in assay [6] it was 33.2 µM (active); in [9], 34.7 µM (active); in assay [11], 28.4 µM (active); in [13], 26 µM (active); in assay [15], 85.7 µM (active). Besides, in assay [16], the AC50 was 70 µM (active).

The values above are taken from PubChem BioAssay (EPA / NIEHS).
